This assay relates to Vero E6 infected with SARS-CoV-2. In words: inhibition of SARS-CoV-2 cytopathic effect; higher = more antiviral protection, active = above 15. The conditions noted are these: 8.33 nM; 48 h. A general note: Protection from cytopathic effect is a common read-out in antiviral testing.
Take `NS(=O)(=O)c1cc(C(=O)O)c(NCc2ccco2)cc1Cl` [furosemide]: the “inhibition of SARS-CoV-2 cytopathic effect” value (from here on “inhibition”) was 1.27% (inactive).

For `CCN1CCCC(OC(=O)C(c2ccccc2)c2ccccc2)C1` (stereo not given) [piperidolate], the “inhibition” value is -7.13% (inactive).

Regarding `N=C(N)S/C=C\C(=O)O`, the “inhibition” value was 0.81% (inactive).

As for `c1ccc(N2CCN(CCCOc3ccc4c(c3)OCO4)CC2)cc1`, the “inhibition” value is -2.11% (inactive).

Take `COc1cc(NC(=O)c2ccc(-c3ccc(Cl)cc3)o2)cc(OC)c1`: the “inhibition” value is 0.3% (inactive).

For the compound `CC(C)(C)c1cc(NC(=O)Nc2ccc(-c3cn4c(n3)sc3cc(OCCN5CCOCC5)ccc34)cc2)no1` [quizartinib], the “inhibition” value was -0.28% (inactive).

In the case of `Cc1ccc(S(=O)(=O)Nc2ccc3c(c2)c(C(=O)C(F)(F)F)cn3CC(=O)N[C@@H](CC(C)C)C(=O)O)cc1`, the “inhibition” value is -1.93% (inactive).

With `CCCCN(CCCC)CC(O)c1cc(Cl)cc2c1-c1ccc(Cl)cc1/C2=C/c1ccc(Cl)cc1` (stereo not given) [lumefantrine], the “inhibition” value was 3.13% (inactive).

In the case of `NCCNc1ccc(NCCN)c2c1C(=O)c1ccncc1C2=O` [pixantrone], the “inhibition” value is 0.16% (inactive).

With `CCOC(=O)c1ccc(O)cc1` [ethyl-paraben], the “inhibition” value was 3.38% (inactive).

On to `N=C(N)SCCc1c[nH]cn1` [imetit], for which the “inhibition” value is -0.44% (inactive).

With `CN[C@@H]1[C@@H](O)[C@@H](O[C@@H]2[C@@H](O)[C@H](O[C@H]3OC(CN)=CC[C@H]3N)[C@@H](N)C[C@H]2N)OC[C@]1(C)O` [Sisomicin (sulfate)], the “inhibition” value was 0.45% (inactive).

As to `CO[C@@H]1[C@H](O)[C@@H](CO)O[C@H]1n1cnc2c(NC3CCCCC3)ncnc21`, the “inhibition” value was 1.94% (inactive).

For `NC(=O)[C@H]1CCS[C@@H]2C[C@]3(CCCN3C(=O)Cc3ccc(NC(=O)COc4ccc(Cl)cc4Cl)cc3)C(=O)N12`, the “inhibition” value was 0.01% (inactive).

On to `CN(C)CCCCSC(=N)N`, for which the “inhibition” value was -3.4% (inactive).

Consider `C/C(=N\NC(=N)N)c1cc(NC(=O)CCCCCCCCC(=O)Nc2cc(/C(C)=N/NC(=N)N)cc(/C(C)=N/NC(=N)N)c2)cc(/C(C)=N/NC(=N)N)c1` [semapimod], for which the “inhibition” value was 2.42% (inactive).

For `C[C@]12CCC(=O)C=C1[C@@H]1C[C@@H]1[C@H]1[C@@H]3[C@@H]4C[C@@H]4[C@@]4(CCC(=O)O4)[C@@]3(C)CC[C@@H]12` [drospirenone], the “inhibition” value is -1.07% (inactive).

For the compound `CC(=O)N1N=C(c2ccc(N)cc2)c2cc3c(cc2C[C@H]1C)OCO3` [talampanel], the “inhibition” value is 0.84% (inactive).

In the case of `O=C(O)C(=O)c1cn(Cc2ccccc2)c2ccc(-c3ccc(OC(F)(F)F)cc3)cc12` [tiplaxtinin], the “inhibition” value was 2.56% (inactive).

For the compound `OCCn1cc(-c2ccc3c(c2)CC/C3=N\O)c(-c2ccncc2)n1`, the “inhibition” value was 9.39% (inactive).

In the case of `O=C(O)c1ccc(-n2nc(-c3ccccc3O)nc2-c2ccccc2O)cc1` [deferasirox], the “inhibition” value was -4.22% (inactive).

With `CC(C)CCC[C@@H](C)[C@H]1CC[C@H]2[C@@H]3CCC4=CC(=NO)CC[C@]4(C)[C@H]3CC[C@]12C` [olesoxime], the “inhibition” value was 0.28% (inactive).

Regarding `Oc1ccc2c(c1)CC[C@H](c1ccccc1)[C@@H]2c1ccc(OCCN2CCCC2)cc1` [lasofoxifene], the “inhibition” value is 4.35% (inactive).

For `Cc1cc(O)c2c(c1)C(=O)c1cc(O)cc(O)c1C2=O` [emodin], the “inhibition” value is 0.93% (inactive).

`CN1CCC(=C2c3ccccc3CCn3c(C=O)cnc32)CC1` [alcaftadine]: the “inhibition” value was 0.26% (inactive).

For `C[C@@H]1C/C=C/C=C/C=C/C=C/[C@H](O[C@@H]2O[C@H](C)[C@@H](O)[C@H](N)[C@@H]2O)C[C@@H]2O[C@](O)(C[C@@H](O)C[C@H]3O[C@@H]3/C=C/C(=O)O1)C[C@H](O)[C@H]2C(=O)O` [natamycin], the “inhibition” value is -0.49% (inactive).

Regarding `CC[C@]1(O)C[C@@H]2CN(CCc3c([nH]c4ccccc34)[C@@](C(=O)OC)(c3cc4c(cc3OC)N(C)[C@H]3[C@@](O)(C(=O)OC)[C@H](OC(C)=O)[C@]5(CC)C=CCN6CC[C@]43[C@@H]65)C2)C1` [Vinblastine (sulfate)], the “inhibition” value is 1.74% (inactive).

For `CC(C(=O)O)c1ccc(N2Cc3ccccc3C2=O)cc1` (stereo not given) [indoprofen], the “inhibition” value was 0.93% (inactive).

On to `NCC(=O)Nc1ccc(-n2nc(C(F)(F)F)cc2-c2ccc3c(ccc4ccccc43)c2)cc1`, for which the “inhibition” value was 2.22% (inactive).

On to `CN1Cc2c(N)cccc2C(c2ccccc2)C1` (stereo not given) [nomifensine], for which the “inhibition” value was 1.01% (inactive).

Take `COc1ccc(-c2ccc3cc(C(=O)O)ccc3c2)cc1C12CC3CC(CC(C3)C1)C2` [adapalene]: the “inhibition” value is -0.29% (inactive).

As to `CC(=O)Oc1c(C)cc(OCC(O)CNC(C)C)c(C)c1C` (stereo not given) [metipranolol], the “inhibition” value is 0.56% (inactive).

As to `CCNC(=O)c1noc(-c2cc(C(C)C)c(O)cc2O)c1-c1ccc(CN2CCOCC2)cc1`, the “inhibition” value is -0.58% (inactive).

`Cc1c(C(=O)N2CCOc3ccc(-c4ccc(N)nc4)cc3C2)ccc(S(C)(=O)=O)c1F`: the “inhibition” value was 1.25% (inactive).

Turning to `CCn1c(=O)[nH]c2cc(Cl)c(Cl)cc21`, the “inhibition” value was 1.8% (inactive).

Regarding `CC(=O)Nc1c(I)c(C(=O)O)c(I)c(N(C)C(C)=O)c1I` [metrizoic-acid], the “inhibition” value was 0.34% (inactive).

Consider `O=C(NCCN1CCC2(CC1)C(=O)NCN2c1cccc(F)c1)c1ccc2ccccc2c1`, for which the “inhibition” value is 3.53% (inactive).

Regarding `CCn1cc(C(=O)O)c(=O)c2cnc(N3CCCC3)nc21` [piromidic-acid], the “inhibition” value is 1.01% (inactive).

`CSc1cc2c(cc1C(F)(F)F)N(C(=O)Nc1cccnc1)CC2`: the “inhibition” value is -3.61% (inactive).

Consider `COc1cc(OC)c2c(=O)[nH]c(-c3cc(C)c(OCCO)c(C)c3)nc2c1` [apabetalone], for which the “inhibition” value is 0.93% (inactive).

(Values after the supplement of paper PMC13380429.)
